Reference: the supplement of paper PMC6992640
Counter-ions that a name gives are not always drawn. ± gives the standard deviation of the averaged measurements.

Columns and labels:
Test in all cases: cell viability (% of vehicle); higher = less cytotoxic
Details in all cases: 10 µM; 72 h
[1] = system: HCI01 (cells of a triple-negative basal-like breast cancer xenograft)
[2] = system: HCI03 (cells of an ER-positive luminal breast cancer xenograft)
[3] = system: HCI09 (cells of a triple-negative luminal androgen receptor type breast cancer xenograft)
[4] = system: HCI11 (cells of an ER-positive luminal breast cancer xenograft)
[5] = system: HCI13 (cells of an ER-positive luminal breast cancer xenograft)
[6] = system: HCI16 (cells of a triple-negative basal-like breast cancer xenograft)
[7] = system: UCD52 (cells of a triple-negative basal-like breast cancer xenograft)
[8] = system: WHIM2 (cells of a triple-negative basal-like breast cancer xenograft)
[9] = system: WHIM30 (cells of a triple-negative basal-like breast cancer xenograft)
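Note: PDX cells carrying CMV promoter-driven luciferase, viability read as total photon flux per second by IVIS imaging following D-luciferin, vehicle control 0.1% DMSO.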

SMILES | cell viability [1] | cell viability [2] | cell viability [3] | cell viability [4] | cell viability [5] | cell viability [6] | cell viability [7] | cell viability [8] | cell viability [9]
CN(C)CCOC(c1ccccc1)c1ccccc1.Cl [Diphenhydramine HCl] | 109 ± 18 | 123 | 87 ± 2.5 | 90.8 | 74 ± 3.2 | 118 | 84.2 ± 6.5 | 107 ± 32 | 116 ± 28
NC(=O)NN=Cc1ccc([N+](=O)[O-])o1 [Nitrofurazone] | 125 ± 3.8 | 149 | 38.5 ± 15 | 92.3 | 159 ± 12 | 148 | 137 ± 15 | 105 ± 7.4 | 118 ± 18
CO/N=C(\C(=O)N[C@@H]1C(=O)N2C(C(=O)[O-])=C(COC(C)=O)CS[C@H]12)c1csc(N)n1.[Na+] [Cefotaxime (sodium salt)] | 94.8 ± 14 | 121 | 105 ± 3.7 | 74.9 | 155 ± 13 | 107 | 116.5 ± 0.35 | 99.12 ± 0.99 | 136.3 ± 0.17
CNCC(O)C(O)C(O)C(O)CO.Cc1c(Nc2ncccc2C(=O)O)cccc1C(F)(F)F [Flunixin Meglumin] | 135 ± 49 | 120 | 141 ± 44 | 103 | 133 ± 14 | 105 | 77.6 ± 16 | 130 ± 17 | 107 ± 2.9
CN(C)CCC=C1c2ccccc2CCc2ccccc21.Cl [Amitriptyline HCl] | 103 ± 18 | 99.2 | 87.6 ± 6.1 | 83.2 | 105 ± 9.9 | 135 | 74.5 ± 4.4 | 100 ± 1.1 | 114 ± 2.5
CN(C)CCC(c1ccccc1)c1ccccn1.O=C(O)C=CC(=O)O (stereo not given) [Pheniramine Maleate] | 111 ± 10 | 123 | 108 ± 34 | 101 | 94.008 ± 0.0093 | 132 | 117 ± 27 | 97.8 ± 24 | 124 ± 14
O=C(O)COCCN1CCN(C(c2ccccc2)c2ccc(Cl)cc2)CC1 (stereo not given) [Cetirizine] | 108 ± 5.1 | 95.2 | 97.2 ± 2.1 | 93.5 | 108 ± 2.5 | 74.6 | 92.6 ± 3.8 | 94.8 ± 4.7 | 128 ± 9.9
CC(C[N+](C)(C)C)OC(N)=O.[Cl-] (stereo not given) [Bethanechol chloride] | 86.3 ± 5.2 | 88 | 90.8 ± 12 | 82.5 | 104 ± 14 | 101 | 100 ± 5.9 | 105 ± 6.2 | 79.4 ± 1.9
CCC1OC(=O)C(C)C(OC2CC(C)(OC)C(O)C(C)O2)C(C)C(OC2OC(C)CC(N(C)C)C2O)C(C)(O)CC(C)C2NC(COCCOC)OC(C2C)C1(C)O (stereo not given) [Dirithromycin] | 143 ± 72 | 117 | 89.5 ± 16 | 94 | 76.3 ± 11 | 103 | 81.8 ± 15 | 90.6 ± 12 | 92.4 ± 3.8
CN(C)CC(c1ccc(O)cc1)C1(O)CCCCC1.O.O=C(O)CCC(=O)O (stereo not given) [Desvenlafaxine Succinate] | 91 ± 6.9 | 153 | 107 ± 13 | 92.6 | 110 ± 9.4 | 129 | 92.4 ± 9.8 | 105 ± 10 | 133 ± 2.2
COc1ccc(CC2c3cc(OC)c(OC)cc3CC[N+]2(C)CCC(=O)OCCCCCOC(=O)CC[N+]2(C)CCc3cc(OC)c(OC)cc3C2Cc2ccc(OC)c(OC)c2)cc1OC.O=S(=O)([O-])c1ccccc1.O=S(=O)([O-])c1ccccc1 (stereo not given) [Atracurium Besylate] | 187 ± 100 | 110 | 87.1 ± 58 | 81 | 80.1 ± 19 | 145 | 126 ± 2.7 | 71.5 ± 12 | 97.1 ± 7
COc1ccnc(C[S+]([O-])c2nc3cc(OC(F)F)ccc3[nH]2)c1OC (stereo not given) [Pantoprazole] | 123 ± 15 | 133 | 102 ± 2.6 | 103 | 97.1 ± 2.1 | 108 | 130 ± 5.1 | 100 ± 7.9 | 130 ± 7.3
CC(=O)c1c(C)c2cnc(Nc3ccc(N4CCNCC4)cn3)nc2n(C2CCCC2)c1=O.Cl | 134 ± 73 | 141 | 86.1 ± 9.9 | 152 | 110 ± 31 | 114 | 82.86 ± 0.55 | 88.8 ± 7.7 | 132 ± 6.1
CN(C)CCC=C1c2ccccc2COc2ccc(CC(=O)O)cc21.Cl [Olopatadine HCl] | 122 ± 18 | 130 | 101 ± 9.1 | 97.6 | 182 ± 38 | 99.1 | 81.6 ± 14 | 87.1 ± 13 | 108 ± 4.9
CN(C)CCC(c1ccc(Cl)cc1)c1ccccn1.O=C(O)C=CC(=O)O (stereo not given) [Chlorpheniramine Maleate] | 157 ± 40 | 115 | 108 ± 13 | 97 | 178 ± 38 | 126 | 79.7 ± 2.5 | 82.8 ± 11 | 127 ± 12
OC(Cn1cncn1)(Cn1cncn1)c1ccc(F)cc1F [Fluconazole] | 71.5 ± 43 | 153 | 99.3 ± 22 | 94.2 | 112 ± 4.8 | 119 | 76.5 ± 8.7 | 99.2 ± 27 | 180 ± 2.3
CC(OC1OCCN(Cc2nc(=O)n(P(=O)(O)O)[nH]2)C1c1ccc(F)cc1)c1cc(C(F)(F)F)cc(C(F)(F)F)c1.CNCC(O)C(O)C(O)C(O)CO.CNCC(O)C(O)C(O)C(O)CO (stereo not given) [Fosaprepitant dimeglumine salt] | 67.4 ± 51 | 103 | 52.4 ± 27 | 85.1 | 76.2 ± 6.3 | 91.7 | 57.2 ± 7.3 | 79.7 ± 44 | 109 ± 2.4
CS(=O)(=O)Nc1ccc([N+](=O)[O-])cc1Oc1ccccc1 [Nimesulide] | 146 ± 23 | 117 | 80.56 ± 0.45 | 104 | 109 ± 4.1 | 144 | 81.5 ± 15 | 107 ± 13 | 92.5 ± 2.9

SMILES | cell viability [1] | cell viability [2] | cell viability [3] | cell viability [4] | cell viability [5] | cell viability [6] | cell viability [7] | cell viability [8] | cell viability [9]
Cc1cccn2c(=O)c(-c3nnn[n-]3)cnc12.[K+] [Pemirolast potassium] | 97.99 ± 0.96 | 98.7 | 84 ± 3.5 | 90.1 | 97.8 ± 29 | 108 | 92.2 ± 1.2 | 113 ± 7.9 | 93.4 ± 17
NCC1OC(OC2C(CO)OC(OC3C(O)C(N)CC(N)C3OC3OC(CO)C(O)C(O)C3N)C2O)C(N)C(O)C1O.O=S(=O)(O)O (stereo not given) [Paromomycin Sulfate] | 125 ± 32 | 133 | 88.3 ± 10 | 95 | 86.8 ± 14 | 129 | 91.82 ± 0.62 | 131 ± 48 | 111 ± 8
Cl.NC(CO)C(=O)NNCc1ccc(O)c(O)c1O (stereo not given) [Benserazide HCl] | 95.9 ± 1.5 | 69.1 | 83.6 ± 6.1 | 44.9 | 79.2 ± 11 | 77.2 | 69.6 ± 8.5 | 96.3 ± 3.2 | 103 ± 4.4
CN1C[C@@H]2c3ccccc3Oc3ccc(Cl)cc3[C@H]2C1.O=C(O)/C=C/C(=O)O [Asenapine] | 91.9 ± 7 | 93 | 68.9 ± 5.4 | 93.7 | 72.7 ± 4.8 | 121 | 71 ± 5.6 | 79.5 ± 14 | 114 ± 25
OCC1OC(Oc2ccc(O)cc2)C(O)C(O)C1O (stereo not given) [Arbutin] | 107 ± 28 | 127 | 100 ± 16 | 89.2 | 96.6 ± 4.9 | 131 | 103 ± 1.1 | 81.9 ± 9 | 84.3 ± 7.3
CS(=O)(=O)O.Cc1ccc(NC(=O)c2ccc(CN3CCN(C)CC3)cc2)cc1Nc1nccc(-c2cccnc2)n1 [Imatinib Mesylate (STI571)] | 157 ± 24 | 86.7 | 67.7 ± 12 | 69.7 | 91.3 ± 11 | 99 | 67.8 ± 1.8 | 88.9 ± 6.2 | 114 ± 18
CO/C(O)=N/[C@H](C(=O)N1CC2(CC2)C[C@H]1c1ncc(-c2ccc3c(c2)C(F)(F)c2cc(-c4ccc5nc([C@@H]6[C@H]7CC[C@H](C7)N6C(=O)[C@@H](/N=C(\O)OC)C(C)C)[nH]c5c4)ccc2-3)[nH]1)C(C)C [Ledipasvir] | 103 ± 1.7 | 94.4 | 55.6 ± 3.8 | 80.6 | 99 ± 8.5 | 72.3 | 73.6 ± 4.1 | 64.9 ± 9.5 | 104 ± 1.1
Cc1ccsc1C(=CCCN1CCC[C@@H](C(=O)O)C1)c1sccc1C [Tiagabine hydrochloride] | 100 ± 1.8 | 93.2 | 90.8 ± 14 | 86.4 | 96.1 ± 6.3 | 95.6 | 97.2 ± 14 | 109 ± 34 | 105 ± 2
CC(=O)Oc1cc2c(s1)CCN(C(C(=O)C1CC1)c1ccccc1F)C2.Cl (stereo not given) [Prasugrel hydrochloride] | 140 ± 12 | 137 | 109 ± 14 | 120 | 74.2 ± 5.5 | 149 | 110 ± 20 | 110.1 ± 0.98 | 133 ± 10
CCn1cc(C(=O)O)c(=O)c2cc(F)c(N3CCNCC3)cc21 [Norfloxacin] | 104 ± 11 | 143 | 116 ± 27 | 101 | 163 ± 52 | 166 | 130 ± 8.1 | 80.5 ± 17 | 160 ± 12
Cc1nccn1CC1CCc2c(c3ccccc3n2C)C1=O.Cl.O.O (stereo not given) [Ondansetron hydrochloride dihydrate] | 101 ± 12 | 82.1 | 117 ± 49 | 107 | 143 ± 6 | 106 | 83.84 ± 0.49 | 88.3 ± 12 | 68.2 ± 14
CC(=O)OCC[N+](C)(C)C.[Cl-] [Acetylcholine Chloride] | 104 ± 23 | 85.8 | 95.1 ± 7.5 | 87.1 | 101 ± 9.6 | 97.8 | 69.3 ± 1.8 | 96.7 ± 6.8 | 107 ± 21
COc1ccc2c(c1)c(CC(=O)O)c(C)n2C(=O)c1ccc(Cl)cc1 [Indomethacin] | 106 ± 20 | 88.7 | 96.7 ± 1.1 | 79.2 | 105 ± 4.9 | 92 | 72.4 ± 13 | 92.1 ± 4.3 | 93 ± 5.3
Cc1cc(C(C)(C)C)cc(C)c1CC1=NCCN1.Cl [Xylometazoline HCl] | 74.9 ± 49 | 114 | 103 ± 40 | 89.9 | 136 ± 29 | 106 | 83.9 ± 1.7 | 110 ± 3.6 | 158 ± 12
CC(=O)Nc1ncc([N+](=O)[O-])s1 [Nithiamide] | 112 ± 16 | 159 | 106 ± 6.2 | 105 | 67.5 ± 5.2 | 133 | 109 ± 6.1 | 117 ± 13 | 91.3 ± 2
O=C(O)[C@H](O)[C@@H](O)C(=O)O.c1cnc2cc3c(cc2n1)C1CNC[C@@H]3C1 [Varenicline Tartrate] | 169.5 ± 0.68 | 128 | 131 ± 5.6 | 138 | 128.8 ± 0.16 | 153 | 99.9 ± 8.8 | 106 ± 5.1 | 158 ± 25
CNCC(O)c1ccc(O)c(O)c1.Cl (stereo not given) [Epinephrine HCl] | 102 ± 3.8 | 112 | 91.6 ± 15 | 76.6 | 118 ± 17 | 119 | 118 ± 11 | 142 ± 3.3 | 100 ± 1.1
